Only a selection was taken, and hits are over-represented in it overall.
LmPK inhibitor – inhibitors of Leishmania mexicana pyruvate kinase; actives 0.37% (n = 290,000); Q27686; Potency, µM (doses to about 57.5 µM), for the others: at the highest dose activity change, negative = inhibition, most hits filed as inhibitors; purified LmPK, Kinase-Glo ATP luminescence, 1 h; further: potency means the concentration at half of the fitted maximal effect; on the % scale 0 is the no-effect control and ±100 the full control effect
Target sequence (Q27686 whole entry, looked up): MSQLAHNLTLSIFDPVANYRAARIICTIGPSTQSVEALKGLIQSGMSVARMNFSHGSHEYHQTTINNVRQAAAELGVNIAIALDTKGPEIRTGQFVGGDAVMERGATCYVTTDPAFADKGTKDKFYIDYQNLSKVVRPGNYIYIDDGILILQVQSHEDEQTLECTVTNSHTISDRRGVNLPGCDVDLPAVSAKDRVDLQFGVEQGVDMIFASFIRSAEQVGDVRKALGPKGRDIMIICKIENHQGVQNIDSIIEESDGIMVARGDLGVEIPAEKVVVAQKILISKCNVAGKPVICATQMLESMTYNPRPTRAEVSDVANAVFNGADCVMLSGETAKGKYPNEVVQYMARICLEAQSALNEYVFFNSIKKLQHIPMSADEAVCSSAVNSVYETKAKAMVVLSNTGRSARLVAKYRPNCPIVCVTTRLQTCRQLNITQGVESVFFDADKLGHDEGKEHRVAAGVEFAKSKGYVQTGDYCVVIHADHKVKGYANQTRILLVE
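Kinase-Glo luminescence read after 1 h RT reaction of 0.1 nM LmPK with 0.5 mM PEP and 0.1 mM ADP. Activity scaled between uninhibited and enzyme-free controls.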
Tb PYK inh – blocks Trypanosoma brucei pyruvate kinase | Potency, µM (top dose mostly 76.8 µM), without a hit: at the top dose activity, negative = inhibition, most hits filed as inhibitors | TbPYK enzyme, Kinase-Glo Plus ATP luminescence, 45 min | actives 0.12% (n = 410,000) | AID 624173; further: potency means the concentration at half of the fitted maximal effect; on the % scale 0 is the no-effect control and ±100 the full control effect; nearly all actives have a fitted effect of over 50% in size
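Quantitative HTS: titrated library compounds versus trypanosomal pyruvate kinase in TEA buffer (pH 7.2) containing KCl, MgCl2, BSA and Tween-20. Reactions were initiated with ADP, 130 uM final. Kinase-Glo Plus luminescence was read after 45 min at RT.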
Shiga toxin inh – inhibitors of Shiga toxin in Vero cells; Vero cells, Shiga toxin protein synthesis inhibition reporter; inhibition, % at 38.7 µM; actives 9.2% (n = 290,000); AID 2315; in the data active means inhibition mostly above about 28%, no sharp cut-off; inactive means mostly below about 43%; further: 0% is about no effect
Cycloheximide cs – counter-screen for Shiga toxin inhibitors: cycloheximide protein synthesis inhibition. actives 12% (n = 300,000). max response, %. cell reporter, cycloheximide protein synthesis inhibition counterscreen; in the data active means max response mostly above about 13%, no sharp cut-off; inactive means mostly below about 14%; further: read at 38.3 µM for the half of the compounds with a filed dose; 0% is about no effect
RE007 growth inh – less growth of the S. pombe RE007 Vpr strain; Potency, µM (top dose mostly 92.2 µM), for inactives: top-dose activity change, negative = less growth, hits mostly inhibitors; actives 0.21% (n = 360,000); S. pombe RE007 Vpr strain, BacTiter-Glo ATP luminescence, 24 h; active means well fitted falling curve with a large enough effect; inconclusive means small, poorly fitted or top-dose-only effect; inactive means no such curve, though single readings can be large or run the other way; further: potency means the concentration at half of the fitted maximal effect; on the % scale 0 is the no-effect control and ±100 the full control effect; nearly all actives have a fitted effect of over 50% in size
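Fission yeast RE007 carrying one integrated HIV-1 vpr copy, seeded at OD 0.01 in PMG+AL medium with 23 nL pinned compound. Grown 24 h at 30 degrees; viability read by BacTiter-Glo luminescence after 5 min.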
Giardia FBPA inh-1 – blocks Giardia fructose-bisphosphate aldolase activity | A8B2U2 | purified Giardia FBPA | Potency, µM (highest dose often 59.6 µM), for inactives: at the top dose activity, negative = inhibition, usual class: inhibitors | actives 0.71% (n = 290,000) | AID 2451; further: potency means the concentration at half of the fitted maximal effect; on the % scale 0 is the no-effect control and ±100 the full control effect; nearly all actives have a fitted effect of over 55% in size
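Giardia FBPA (40 nM reagent) was preincubated 10 min at RT with compound (up to 57.5 uM final), then substrate plus GAPDH/TPI/NAD/arsenate coupling system with diaphorase/resazurin was added; resorufin fluorescence (525/598 nm) was read after 20 min.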
Giardia growth – Giardia lamblia growth inhibition; shares compounds with Giardia FBPA inh-1; Potency, µM (doses to about 57.5 µM), for inactives: top-dose activity change, negative = inhibition, usual class: inhibitors; actives 5% (n = 1,500); Giardia lamblia trophozoite growth inhibition; AID 2785;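 further: potency means the concentration at half of the fitted maximal effect; trophozoites exposed to compound for 48 h at 37 °C; on the % scale 0 is the no-effect control and ±100 the full control effect; nearly all actives have a fitted effect of over 70% in size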
Mammalian tox – mammalian cytotoxicity of Giardia aldolase inhibitor hits | shares compounds with Giardia FBPA inh-1 | mammalian cell viability counter-screen, qHTS | Potency, µM (doses to about 57.5 µM), without a hit: at the highest dose viability change, negative = toxicity, most hits filed as inhibitors | actives 4% (n = 1,500);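 further: Chinese hamster ovary cells used as mammalian cytotoxicity surrogate; viability measured as cellular ATP by luminescence; potency means the concentration at half of the fitted maximal effect; compound exposure lasted 48 h before reading; on the % scale 0 is the no-effect control and ±100 the full control effect; nearly all actives have a fitted effect of over 60% in size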
Giardia FBPA inh-2 – confirmation of Giardia fructose-bisphosphate aldolase inhibitors | shares compounds with Giardia FBPA inh-1 | Potency, µM (titrated, usually from 57.5 µM), for the others: at the highest dose activity change, negative = inhibition, most hits filed as inhibitors | AID 2787 | purified Giardia aldolase enzyme activity, qHTS | actives 5% (n = 1,500); further: potency means the concentration at half of the fitted maximal effect; on the % scale 0 is the no-effect control and ±100 the full control effect; nearly all actives have a fitted effect of over 45% in size
Rabbit FBPA inh – selectivity test for Giardia aldolase inhibitors: rabbit aldolase; actives 4% (n = 1,500); Rabbit muscle FBPA enzyme inhibition, selectivity counter-screen; Potency, µM (titrated, usually from 57.5 µM), inactives show at the highest dose activity, negative = inhibition, usual class: inhibitors; shares compounds with Giardia FBPA inh-1; further: potency means the concentration at half of the fitted maximal effect; on the % scale 0 is the no-effect control and ±100 the full control effect; nearly all actives have a fitted effect of over 60% in size
GAPDH counter – GAPDH inhibition flagged for Giardia aldolase hits | Potency, µM (titrated, usually from 57.5 µM), for the others: at the highest dose activity change, negative = inhibition, usual class: inhibitors | actives 6% (n = 1,500) | AID 2795 | shares compounds with Giardia FBPA inh-1 | GAPDH coupling enzyme counterscreen, biochemical, qHTS; further: potency means the concentration at half of the fitted maximal effect; on the % scale 0 is the no-effect control and ±100 the full control effect; nearly all actives have a fitted effect of over 55% in size
* hit, by the source's call; ? = inconclusive; · = no result given; [ ] = remark or other dose. Unless noted, the call rests on the fitted dose curve; in most records, active means well fitted curve in the direction sought with a large enough effect; inconclusive means small, poorly fitted or top-dose-only effect, or another doubt; inactive means no such curve, though single readings can be large; an effect the other way counts as inactive or inconclusive.

SMILES | LmPK inhibitor | Tb PYK inh | Shiga toxin inh | Cycloheximide cs | RE007 growth inh | Giardia FBPA inh-1 | Giardia growth | Mammalian tox | Giardia FBPA inh-2 | Rabbit FBPA inh | GAPDH counter
CCCC(=O)Nc1nnc(SCc2cc(=O)c3cc(C)ccc3[nH]2)s1 | · | -16% | · | · | · | · | · | · | · | · | ·
CCCN(C(=O)Cn1ncc2c([nH]c3ccccc32)c1=O)c1ccc(F)cc1 | · | -4% | · | · | · | · | · | · | · | · | ·
O=C(NCc1ccc(Cl)cc1)C(=O)NCC(c1ccc2c(c1)OCO2)N1CCOCC1 (configuration not stated) | · | -14% | · | · | · | · | · | · | · | · | ·
O=C(CN1CCN(C(=O)CNC(=O)c2ccc(-c3ccccc3)cc2)CC1)Nc1ccccc1Cl | · | -9% | · | · | -10% | · | · | · | · | · | ·
Cc1ccccc1N=Cc1cccc(O)c1O | -25% | 6% | 7 | 8 | · | 5.6µM* | 20µM* | -10% | 11µM* | 32µM* | 32µM*
CCOC(=O)C1(Cc2cccc(Cl)c2)CCCN(C(=O)CCNC(C)=O)C1 (configuration not stated) | -5% | 2% | 8 | 1 | 0% | 2% | · | · | · | · | ·
CCCc1nc2c(c(=O)c3ccccc3n2C)c(=O)n1-c1ccc(F)cc1 | -3% | -8% | 15 | -2 | 6% | -3% | · | · | · | · | ·
O=C(COc1ccc(Cl)cc1)N1CCN(Cc2ccc([N+](=O)[O-])cc2)CC1 | -6% | -10% | 19 | -2 | -18% | 22µM* | -8%[10.4 µM] | -5% | -2% | 2% | 8%
CCOC(=O)c1[nH]c2ccccc2c1NC(=O)c1cc(OCC)c(OCC)c(OCC)c1 | · | 4% | · | · | · | · | · | · | · | · | ·
CCn1c(=O)c(C(=O)CN(C)Cc2cccc(OC)c2OC)c(N)n(Cc2ccccc2)c1=O | -1% | 17% | 27 | -1 | -5% | 16µM* | 34% | -7% | 2% | 4% | -9%
COc1ccc(C(=O)Nc2ccc(F)cc2F)cc1OC | -10% | 7% | -13 | 13 | 7% | 3% | · | · | · | · | ·
Cc1ccc(C)c(NC(=O)CCc2c(C)nn(-c3ccc(N4CCCCC4)nn3)c2C)c1 | 0% | 4% | -2 | 18 | -1% | 2% | · | · | · | · | ·
O=C(NC(=S)N1CCN(C/C=C/c2ccccc2)CC1)c1ccc(Cl)nc1 | 4% | -18% | -10 | -1 | 1% | 7.9µM* | -14%[38.3 µM] | ? | -2% | 4% | -8%
C=CCC(=O)N1CCCC(CNC(=O)c2ccc(-c3ccccc3)cc2)C1 (configuration not stated) | 4% | -1% | 11 | 9 | 5% | 0% | · | · | · | · | ·
CC(C)n1c(=O)[nH][nH]c1=S | 8% | 3.5µM* | 5 | 1 | 23% | 18µM* | -4%[10.4 µM] | 3% | -10% | 32µM* | -16%
COc1ccc(NC(=O)CNC(c2ccccc2)c2ccccc2)cc1 | -3% | 2% | -9 | 1 | 7% | 20µM* | -11% | 3% | -2% | 1% | -1%
COc1ccccc1NC(=O)C1=C(C)Nc2nc(-c3ccco3)nn2C1c1ccccc1F (configuration not stated) | · | -9% | · | · | · | · | · | · | · | · | ·
CC1=C(C#N)c2nc(N)c(C#N)c(C)c2/C1=C\c1ccc(OCC(=O)O)c(Cl)c1 | -1% | -11% | -1 | -4 | 50% | 20µM* | ? | -3% | -17% | -12% | -6%
Cc1cccc(N(C)C(=O)c2cc3c(=O)oc4ccc(C)cc4c3s2)c1 | · | 2% | · | · | · | · | · | · | · | · | ·
